An excerpt weighted towards active compounds, which were near 3% of everything screened.
OvCa metastasis: Primary qHTS assay for Inhibitors of ovarian cancer metastasis using an organotypic tumor microenvironment (TME) model; SKOV3ip1-GFP adhesion/invasion on 3D omental model, fluorescence; Potency, µM (titrated, usually from 45.8 µM), most hits filed as inhibitors; hit rate 0.1% among 46,000; AID 1963576, 2024; further: nearly all actives have a fitted effect of over 65% in size
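Adhesion/invasion was scored as fixed GFP-labeled SKOV3ip1 cell counts (488/509 nm), normalized to DMSO and tomatine controls. Cancer cells in serum-free medium, with four compound doses (0.36-46 umol/L), sat 2 hr at RT then 16 hr at 37 C on a 48 hr fibroblast/mesothelial/ECM culture.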
p53null 32C kill: qHTS Screen for Compounds that Selectively Target Cancer Cells with p53 Mutations: Cytotoxicity of p53 Null Cells at the Permissive Temperature; H1299-neo p53 null cells, ATP luminescence, 24 h, 32C; Potency, µM (top dose mostly 46.1 µM), most hits filed as cytotoxic; hit rate 0.62% among 55,000; further: nearly all actives have a fitted effect of over 55% in size
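Luminescent ATP readout gave cell viability of p53-null H1299-neo cells after a 24 h compound exposure at the permissive 32C. Titrations ran up to 46 uM, and AC50s were fitted with the standard Hill equation.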
PMP22 txn: Cell-based coincidence reporter assay to measure PMP22 gene transcription in S16 Pmp22-F2sN cells - Primary screen | S16 Pmp22-F2sN Schwann cells, FLuc/NLuc coincidence luminescence, 24 h | Potency, µM (top dose mostly 57.5 µM), usual class: inhibitors | hit rate 2% among 43,000; active means clear falling dose curves in both reporters; inconclusive means both reporters move, but less clearly or upward; inactive means either reporter flat; the % is the NLuc reporter signal
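S16 Schwann cells carrying FLuc/NLuc coincidence reporter in the Pmp22 3' UTR treated with compound 24 h at 37C; FLuc then NLuc luminescence read sequentially by dual-luciferase reagents.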
S16 viability: Cell viability qHTS assay in S16 Pmp22-F2sN cells; S16 Pmp22-F2sN Schwann cells (luciferase reporters placed in the Pmp22 gene) viability, CellTiter-Glo, 24 h; Potency, µM (highest dose often 57.5 µM), hits mostly cytotoxic; hit rate 0.48% among 43,000; AID 1508642, 2021; further: nearly all actives have a fitted effect of over 65% in size
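S16 Schwann cells carrying the Pmp22-F2sN reporter, seeded in 1536-well format, were exposed to library compounds for 24 h at 37C. Viability was read as CellTiter-Glo luminescence after 15 min at room temperature.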
pS6 MEF inh: Acumen qHTS Assay for Inhibitors of the mTORC1 Signaling Pathway in MEF (Tsc2-/-, p53-/-) Cells: Sytravon | Tsc2-/- p53-/- MEF, phospho-rpS6 immunofluorescence/PI, 24 h | Potency, µM (highest dose often 38.3 µM), actives largely listed as inhibitors | hit rate 0.78% among 44,000 | AID 493208, 2011; further: nearly all actives have a fitted effect of over 50% in size
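Immunofluorescence of rpS6 phosphorylation in Tsc2-/-, p53-/- MEFs after 24 h compound exposure, normalized to propidium iodide signal. Activity is expressed as % positive cells, thresholded with 7.5 nM rapamycin.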
p53null 39C kill: qHTS Screen for Compounds that Selectively Target Cancer Cells with p53 Mutations: Cytotoxicity of p53 Null Cells at the Nonpermissive Temperature; hit rate 0.97% among 55,000; Potency, µM (doses to about 46.1 µM), usual class: cytotoxic; AID 904, 2007; H1299 p53-null (neo) cells, 39C, ATPlite viability, 24 h; further: nearly all actives have a fitted effect of over 50% in size
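Cells seeded at 600/well, 37C overnight. Compound added (up to 46 uM), plates shifted to 39C for 24 hr. ATPlite added, luminescence read after 20 min at room temperature.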
NLuc saturating: Biochemical NLuc saturation counterscreen for small molecule modulators of PMP22 gene expression - Nano-Glo assay. shares compounds with PMP22 txn. hit rate 4% among 690. Secreted NLuc enzyme (filtered S16 cell medium), Nano-Glo luminescence. Potency, µM (series often up to 57.5 µM), actives largely listed as inhibitors
NLuc Km counter: Biochemical coelenterazine-based NLuc counterscreen for small molecule modulators of PMP22 gene expression - Km assay. shares compounds with PMP22 txn. secreted NLuc enzyme, coelenterazine luminescence, Km conditions. Potency, µM (top dose mostly 57.5 µM), actives largely listed as inhibitors. hit rate 5% among 690. AID 1508639, 2021
FLuc counter: Biochemical FLuc counterscreen for small molecule modulators of PMP22 gene expression; shares compounds with PMP22 txn; purified P. pyralis FLuc, luminescence, 10 min; Potency, µM (series often up to 57.5 µM), usual class: inhibitors; 690 tested, under 10 active; AID 1508640, 2021
Target sequence (P08659 whole entry, looked up): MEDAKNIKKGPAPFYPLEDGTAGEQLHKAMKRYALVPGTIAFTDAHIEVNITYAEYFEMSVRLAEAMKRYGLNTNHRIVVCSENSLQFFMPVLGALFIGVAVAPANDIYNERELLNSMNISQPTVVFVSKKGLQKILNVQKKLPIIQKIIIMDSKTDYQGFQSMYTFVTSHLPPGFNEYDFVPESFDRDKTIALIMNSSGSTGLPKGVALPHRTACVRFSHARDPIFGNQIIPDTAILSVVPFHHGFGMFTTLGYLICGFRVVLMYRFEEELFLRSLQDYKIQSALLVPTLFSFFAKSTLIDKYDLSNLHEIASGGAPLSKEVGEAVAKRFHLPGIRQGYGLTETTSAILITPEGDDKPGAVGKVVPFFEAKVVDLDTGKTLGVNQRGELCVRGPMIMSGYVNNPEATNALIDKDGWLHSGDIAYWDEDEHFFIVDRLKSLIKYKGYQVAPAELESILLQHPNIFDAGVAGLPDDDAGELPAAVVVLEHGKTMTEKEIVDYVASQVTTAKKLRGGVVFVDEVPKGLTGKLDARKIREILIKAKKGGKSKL
S16 viab conf: Cell viability qHTS assay in S16 Pmp22-F2sN cells - Confirmatory screen; hit rate 7% among 690; S16 Schwann cells viability, CellTiter-Glo ATP luminescence, 24 h; AID 1508641, 2021; shares compounds with PMP22 txn; Potency, µM (series often up to 57.5 µM), actives largely listed as cytotoxic
PMP22 txn conf: Cell-based coincidence reporter assay to measure PMP22 gene transcription in S16 Pmp22-F2sN cells - Confirmatory screen. shares compounds with PMP22 txn. S16 Schwann cells Pmp22-F2sN, dual luciferase, 24 h. Potency, µM (series often up to 57.5 µM), usual class: inhibitors. hit rate 22% among 690; active means clear falling dose curves in both reporters; inconclusive means both reporters move, but less clearly or upward; inactive means either reporter flat; the % is the FLuc reporter signal
Hits are given with their value; n = inactive; u = inconclusive; x = no result given. Unless noted, the call rests on the fitted dose curve; in most records, active means well fitted curve in the direction sought with a large enough effect; inconclusive means small, poorly fitted or top-dose-only effect, or another doubt; inactive means no such curve, though single readings can be large; an effect the other way counts as inactive or inconclusive.

SMILES	OvCa metastasis	p53null 32C kill	PMP22 txn	S16 viability	pS6 MEF inh	p53null 39C kill	NLuc saturating	NLuc Km counter	FLuc counter	S16 viab conf	PMP22 txn conf
Cc1ccc(Nc2c3c(nc4ccccc24)CCC3)cc1F	n	n	15.8µM	n	n	u	n	u	n	n	u
O=C(O)c1ccc(-c2c[nH]c3ncc(-c4ccccc4)cc23)cc1C1CCCC1	n	x	x	x	x	x	x	x	x	x	x
Cc1ccc(-n2c(SCc3nc(-c4ccc(Cl)cc4)no3)nnc2-c2ccncc2)cc1	n	n	13µM	u	n	u	n	u	n	n	u
O=c1[nH]c(=O)n([C@H]2C[C@@H](O)[C@@H](CO)O2)cc1I	n	x	x	x	x	x	x	x	x	x	x
C[C@@H](O)[C@H]1C(=O)N2C(C(=O)OCOC(=O)C(C)(C)C)=C(SC3CN(C4=NCCS4)C3)[C@H](C)[C@H]12	n	x	x	x	x	x	x	x	x	x	x
CCOC(=O)c1cc(NC(=O)c2ccccc2)c(=O)n2c1oc1ccc(Cl)cc12	n	n	u	u	n	n	n	n	n	n	u
COc1ccc(-c2c(C)nn3c(N4CCN(c5cc(Cl)ccc5C)CC4)cc(C)nc23)cc1OC	n	n	15µM	n	n	n	n	u	n	n	n
CO[C@@H]1C(N(C)C(=O)c2ccccc2)C[C@H]2O[C@]1(C)n1c3ccccc3c3c4c(c5c6ccccc6n2c5c31)C(=O)NC4=O (some centres undefined)	n	x	x	x	x	x	x	x	x	x	x
CCN(CC)CCn1c2c(c(SCC(=O)Nc3cccc(C(F)(F)F)c3)nc1=O)CCC2	n	n	16µM	n	n	n	n	n	n	n	u
CCCn1ccc2c(OCC(=O)Nc3ccccc3C(=O)OCC)cccc2c1=O	n	n	14.1µM	n	n	n	n	n	n	n	u
COc1cc(/C=C(\C#N)c2nc3ccc(C)cc3[nH]2)ccc1OC(C)C	n	n	n	n	n	n	x	x	x	x	x
Cc1ccc2nc3c(c(Nc4ccc(C)c(C)c4)c2c1)CCC3	n	n	18.9µM	u	n	n	n	n	n	n	u

From PubChem
